Hits are enriched below; roughly 1.1% of the tested compounds scored in any of these assays.
HER2 expr 66K: inhibitors of human Her2 kinase expression. SKBR-3 HER2 protein level, AlphaScreen, 18-24 h; stronger effect = lower value. HER2 level % of control, % at 10 µM. 0.69% of 65,000 active;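 active = HER2 level under 5% of the carrier-only control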;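 also: lower value means stronger loss of Her2 protein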
Hsp90 inh: displaces geldanamycin probe from tumor Hsp90 | 0.35% of 64,000 active | inhibition, % at 30 µM | NCI-N417 lysate Hsp90, Cy3B-geldanamycin FP displacement;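 active = inhibition above 50%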
MT1-MMP txn act: MT1-MMP promoter transcription activation; activation factor at 10 µM; HT1080 MT1-MMP promoter luciferase reporter, luminescence, overnight; stronger effect = higher value; 0.16% of 86,000 active; AID 750;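 active = activation factor of at least 2 for MT1-MMP transcription at 10 µM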
HePTP inh: human HePTP phosphatase inhibition; P35236; recombinant HePTP phosphatase activity, OD absorbance; inhibition, % at 20 µM; 0.64% of 110,000 active; AID 521; in the data active = inhibition above about 50%
Target sequence (P35236 whole entry, looked up): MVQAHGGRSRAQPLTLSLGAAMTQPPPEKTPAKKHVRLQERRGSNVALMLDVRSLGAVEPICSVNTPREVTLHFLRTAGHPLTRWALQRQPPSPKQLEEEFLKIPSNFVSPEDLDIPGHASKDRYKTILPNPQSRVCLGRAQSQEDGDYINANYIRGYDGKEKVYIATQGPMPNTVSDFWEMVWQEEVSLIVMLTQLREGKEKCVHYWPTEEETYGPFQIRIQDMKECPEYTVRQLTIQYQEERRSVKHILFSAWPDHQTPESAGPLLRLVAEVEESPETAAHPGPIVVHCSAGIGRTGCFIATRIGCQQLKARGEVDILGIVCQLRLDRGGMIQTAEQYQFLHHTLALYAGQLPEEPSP
Ec RNAP inh: blocks E. coli RNA polymerase transcription; P0A8V2; fluorescence transcription assay; inhibition, %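 (tested at 10 µM)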; 0.2% of 62,000 active; in the data active = inhibition above about 20%
TNAP act DEA: human TNAP activation, intermediate phosphate acceptor | activation factor at 20 µM | AID 813 | P05186 | purified TNAP, CDP-star luminescence, 100 mM DEA, 30 min; stronger effect = higher value; scale: 0 levamisole-inhibited, 1 vehicle-only enzyme | 64,000 tested, under 10 active;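 active = activation factor of at least 2 at 20 µM, relative to controls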
Numbers stand for hits; – = inactive; · = no result given.

SMILES	HER2 expr 66K	Hsp90 inh	MT1-MMP txn act	HePTP inh	Ec RNAP inh	TNAP act DEA
CC1(C)C(=O)N(Cc2ccccc2)c2ccccc2N1C(=O)c1ccc([N+](=O)[O-])cc1	·	·	·	74	·	·
N#Cc1c(-c2ccco2)cc(C2CC2)nc1SCC(=O)c1ccccc1	–	–	–	–	–	–
O=S(=O)(NCC1CCCO1)c1ccc(Br)c2ccccc12 (stereo unspecified)	·	·	·	–	·	·
C=CCN1C(=O)/C(=C\c2ccc([N+](=O)[O-])o2)C(=O)NC1=S	·	·	·	102.6	·	·
CCc1ccccc1NC(=O)c1cc2cc(OC)ccc2oc1=O	·	·	·	–	·	·
Cc1nnc(SC(=O)N2c3ccccc3Sc3ccccc32)s1	0.9	–	–	–	–	–
O=C(Nc1ccc(-c2nc3ccccc3[nH]2)cc1)c1cc2ccccc2o1	·	·	·	101.5	·	·
Cc1c(-c2ccco2)[n+](=O)c2c(n1[O-])CCC2	–	–	–	–	–	–
O=C1NN(c2ccc(Cl)cc2)C(=O)/C1=C\c1ccc(-c2cccc(C(=O)O)c2)o1	·	·	·	103	·	·
O=C(NCCCN1CCOCC1)NC12CC3CC(CC(C3)C1)C2	–	–	–	–	63.9	–
CN(C1=NC(=O)/C(=C\C(Cl)=C\c2ccc([N+](=O)[O-])cc2)S1)c1ccc(O)cc1	·	·	·	–	·	·
CCC1=NN2C(=N)/C(=C/c3ccc(-c4ccc(F)cc4)o3)C(=O)N=C2S1	·	·	·	–	·	·
CC(C)N=c1cc2n(-c3ccc(Cl)cc3)c3ccccc3nc-2cc1Nc1ccc(Cl)cc1	–	98	–	–	–	–
Cc1ccc2[nH]c(=O)c(C(=O)/C=C\c3ccccc3)c(-c3ccccc3)c2c1	·	·	·	–	·	·
O=C(Nc1ccccc1NC(=O)NC1CCCCC1)NC1CCCCC1	-15.3	–	·	–	–	–
O=C1c2cccc3cccc(c23)C(=O)N1c1nncs1	-28.5	–	–	–	–	–
O=C1NC(=O)N(c2ccc(Cl)cc2)C(=O)/C1=C/c1ccc(N2CCCCC2)o1	·	·	·	–	·	·
CCOc1ccc(C(NC(=O)Cc2cc(OC)c(OC)cc2Br)c2ccc(OC)cc2)cc1 (stereo unspecified)	·	·	·	–	·	·
Cc1ccc(C(=O)N2CCN(c3ccccc3)CC2)cc1C	–	–	–	–	–	–
O=S1(=O)C=C(Sc2nc3cc(Cl)ccc3o2)c2ccccc21	-17.7	–	–	–	39.8	–
COC(=O)c1[nH]c2cc(C)ccc2c1NC(=O)CN1CCCc2ccccc21	–	–	2.2	–	–	–
COc1ccc(-c2c(C)n([O-])c3c([n+]2=O)CCC3)cc1	·	·	·	104.2	·	·
Cc1c(-c2ccccc2)[n+](=O)c2c(n1[O-])CCCCC2	·	·	·	–	·	·
Cc1ccc(C=C2C(=O)c3ccccc3C2=O)o1	·	·	·	–	·	·
Cc1c(C)c2c(C)[nH]nc2oc1=O	–	–	2.3	–	–	–
SMILES	HER2 expr 66K	Hsp90 inh	MT1-MMP txn act	HePTP inh	Ec RNAP inh	TNAP act DEA
COc1ccc(O)c(/C=C2\SC(=S)N(C)C2=O)c1	·	·	·	–	·	·
CN(C1=NC(=O)S/C1=C\c1ccc([N+](=O)[O-])cc1)c1ccc(O)cc1	·	·	·	56	·	·
CC(=O)Oc1ccc(C(=O)O)cc1OC(C)=O	–	–	–	–	–	–
O=C(CC(c1ccccc1)c1ccccc1)N1CCCCC1	·	·	·	–	·	·
O=C(O)c1cc(NS(=O)(=O)c2ccccc2)cc(C(=O)O)c1	·	·	·	–	·	·
O=[N+]([O-])c1cccc(Cl)c1N1CCN(S(=O)(=O)c2ccc(Cl)cc2)CC1	·	·	·	–	·	·
Cc1ccc(C)n1-c1cc(C(=O)O)cc(C(=O)O)c1	·	·	·	100.6	·	·
O=C(O)/C=C/c1ccc(O)c(O)c1	–	52.9	–	–	20.6	–
CCC1=NN2C(=N)/C(=C/c3ccc(-c4ccc(C(=O)O)cc4)o3)C(=O)N=C2S1	·	·	·	57.3	·	·
OCCNc1nc(C2CC2)nc2c1nnn2Cc1ccccc1Cl	–	–	–	–	–	–
N#Cc1nc(COc2ccccc2F)oc1N1CCCCCC1	–	–	2.2	–	–	–
O=[N+]([O-])c1cccc(CN2CCN(S(=O)(=O)c3ccccc3)CC2)c1	·	·	·	–	·	·
O=C(NCc1cccnc1)/C(=C/c1ccc(-c2ccc(Br)cc2)o1)NC(=O)c1ccccc1	·	·	·	–	·	·
O=C(NC1(O)C(=O)c2ccccc2C1=O)c1ccccc1	–	73	–	–	–	–

Source: PubChem BioAssay
